# Experimental data published in publication PMC7862700, “An all-to-all approach to the identification of sequence-specific readers for epigenetic DNA modifications on cytosine”.
# Assays:
# Experiment in all cases: DAPPL (digital affinity profiling via proximity ligation, sequencing); 10 mM Tris-HCl pH 7.5, 50 mM NaCl, 1 mM DTT, 4% glycerol, room temperature, 30 min; GST-TFs on glutathione beads, 16-mer random dsDNA library, 0.1% formaldehyde crosslink after washing; high values mean tight binding
# Settings in all cases: protein: recombinant; tags: N-terminal GST; dsDNA, one strand shown
# FLI1 = biological target: T1, FLI1 (Homo sapiens, UniProt Q01543 1-452)
# T1 sequence: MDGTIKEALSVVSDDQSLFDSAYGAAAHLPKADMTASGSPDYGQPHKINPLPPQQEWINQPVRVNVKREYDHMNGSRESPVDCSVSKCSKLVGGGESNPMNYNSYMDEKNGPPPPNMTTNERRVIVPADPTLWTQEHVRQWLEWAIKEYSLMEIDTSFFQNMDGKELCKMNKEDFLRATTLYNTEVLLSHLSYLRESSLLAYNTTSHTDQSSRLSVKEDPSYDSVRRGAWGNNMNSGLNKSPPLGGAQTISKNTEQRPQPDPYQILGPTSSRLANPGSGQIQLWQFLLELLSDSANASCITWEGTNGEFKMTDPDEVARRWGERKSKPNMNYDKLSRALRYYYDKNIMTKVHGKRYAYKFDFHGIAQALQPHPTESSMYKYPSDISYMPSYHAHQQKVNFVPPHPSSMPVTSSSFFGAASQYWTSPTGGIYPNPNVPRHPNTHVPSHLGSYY
# Outline: (§1)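 Binding signal is given per hexamer as its read frequency for a factor divided by its frequency in the tag-only sample. GST-fused human transcription factors were expressed in yeast, captured on glutathione beads, barcoded with DNA and pooled with that sample, then incubated with 200 nmole of a 16-mer random double-stranded DNA library in Tris/NaCl/DTT/glycerol buffer for 30 min at room temperature. The pools were then washed, crosslinked, proximity-ligated, amplified by PCR and sequenced on an Illumina NextSeq500.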
# ELK1 = biological target: T2, ELK1 (Homo sapiens, UniProt P19419 1-428)
# T2 sequence: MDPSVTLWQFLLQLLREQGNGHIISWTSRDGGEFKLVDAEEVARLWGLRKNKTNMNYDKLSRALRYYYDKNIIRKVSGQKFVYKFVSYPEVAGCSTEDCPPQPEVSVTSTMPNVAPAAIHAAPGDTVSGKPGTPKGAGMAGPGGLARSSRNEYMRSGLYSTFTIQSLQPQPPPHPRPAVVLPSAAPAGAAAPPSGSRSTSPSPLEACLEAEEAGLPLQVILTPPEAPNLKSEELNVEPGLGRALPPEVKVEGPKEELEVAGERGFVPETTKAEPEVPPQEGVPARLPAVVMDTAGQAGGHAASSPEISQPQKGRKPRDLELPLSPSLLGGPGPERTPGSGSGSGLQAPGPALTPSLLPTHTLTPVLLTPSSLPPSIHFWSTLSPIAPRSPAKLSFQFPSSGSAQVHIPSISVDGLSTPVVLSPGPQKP
# Outline: as §1
# GABPA = biological target: T3, GABPA (Homo sapiens, UniProt Q06546 1-454)
# T3 sequence: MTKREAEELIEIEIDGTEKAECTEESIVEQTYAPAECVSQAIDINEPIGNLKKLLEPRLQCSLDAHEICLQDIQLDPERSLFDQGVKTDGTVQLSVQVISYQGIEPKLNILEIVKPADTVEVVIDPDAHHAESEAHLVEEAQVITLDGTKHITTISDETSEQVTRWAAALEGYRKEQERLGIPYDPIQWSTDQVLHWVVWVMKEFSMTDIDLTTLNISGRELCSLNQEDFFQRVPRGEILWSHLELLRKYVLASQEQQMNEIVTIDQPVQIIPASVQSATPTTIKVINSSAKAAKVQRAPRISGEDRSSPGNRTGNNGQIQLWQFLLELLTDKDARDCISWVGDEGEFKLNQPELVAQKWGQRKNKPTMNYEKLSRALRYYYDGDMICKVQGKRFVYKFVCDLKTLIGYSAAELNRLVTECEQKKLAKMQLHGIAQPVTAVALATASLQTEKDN
# Outline: as §1
# ERG = biological target: T4, ERG (Homo sapiens, UniProt P11308 1-479)
# T4 sequence: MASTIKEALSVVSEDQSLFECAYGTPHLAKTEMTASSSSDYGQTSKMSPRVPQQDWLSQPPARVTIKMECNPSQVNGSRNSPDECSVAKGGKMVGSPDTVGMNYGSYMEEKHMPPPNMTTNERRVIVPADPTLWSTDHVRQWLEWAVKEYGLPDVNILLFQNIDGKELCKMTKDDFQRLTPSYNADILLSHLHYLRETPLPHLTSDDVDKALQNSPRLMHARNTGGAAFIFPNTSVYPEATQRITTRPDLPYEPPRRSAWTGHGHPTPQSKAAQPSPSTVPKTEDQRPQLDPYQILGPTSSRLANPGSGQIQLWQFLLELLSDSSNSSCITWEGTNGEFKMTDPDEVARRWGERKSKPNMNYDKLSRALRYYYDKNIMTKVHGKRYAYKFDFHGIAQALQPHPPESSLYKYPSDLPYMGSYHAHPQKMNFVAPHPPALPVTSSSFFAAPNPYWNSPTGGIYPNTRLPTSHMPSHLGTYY
# Outline: as §1
# ELF1 = ELF1 (Homo sapiens, UniProt P32519 1-619)
# Outline: as §1
# EHF = biological target: T5, EHF (Homo sapiens, UniProt Q9NZC4 1-300)
# T5 sequence: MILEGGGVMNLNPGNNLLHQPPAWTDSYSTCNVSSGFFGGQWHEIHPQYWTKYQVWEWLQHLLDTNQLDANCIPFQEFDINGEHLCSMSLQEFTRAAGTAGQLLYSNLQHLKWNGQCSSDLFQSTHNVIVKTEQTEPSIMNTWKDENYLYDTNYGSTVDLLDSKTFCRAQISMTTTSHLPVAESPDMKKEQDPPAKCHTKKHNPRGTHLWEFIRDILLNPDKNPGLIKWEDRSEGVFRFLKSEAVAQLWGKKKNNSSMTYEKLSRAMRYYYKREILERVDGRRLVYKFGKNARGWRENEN
# Outline: as §1
# SPI1 = SPI1 (Homo sapiens, UniProt P17947 1-270)
# Outline: as §1
# SPIB = SPIB (Homo sapiens, UniProt Q01892 1-262)
# Outline: as §1
# ELK3 = biological target: T6, ELK3 (Homo sapiens, UniProt P41970 1-407)
# T6 sequence: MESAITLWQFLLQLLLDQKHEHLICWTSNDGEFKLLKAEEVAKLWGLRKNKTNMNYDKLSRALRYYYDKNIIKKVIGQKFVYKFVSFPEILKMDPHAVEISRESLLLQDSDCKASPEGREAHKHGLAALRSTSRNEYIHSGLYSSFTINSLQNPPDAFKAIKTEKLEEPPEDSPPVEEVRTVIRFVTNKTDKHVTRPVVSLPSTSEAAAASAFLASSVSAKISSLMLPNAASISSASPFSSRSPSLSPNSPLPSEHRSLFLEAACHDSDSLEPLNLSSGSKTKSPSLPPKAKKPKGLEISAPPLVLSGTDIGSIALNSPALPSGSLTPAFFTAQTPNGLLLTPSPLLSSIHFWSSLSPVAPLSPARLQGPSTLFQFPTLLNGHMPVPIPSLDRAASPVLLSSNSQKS
# Outline: as §1
# Chain of ELF1 (P32519 whole entry): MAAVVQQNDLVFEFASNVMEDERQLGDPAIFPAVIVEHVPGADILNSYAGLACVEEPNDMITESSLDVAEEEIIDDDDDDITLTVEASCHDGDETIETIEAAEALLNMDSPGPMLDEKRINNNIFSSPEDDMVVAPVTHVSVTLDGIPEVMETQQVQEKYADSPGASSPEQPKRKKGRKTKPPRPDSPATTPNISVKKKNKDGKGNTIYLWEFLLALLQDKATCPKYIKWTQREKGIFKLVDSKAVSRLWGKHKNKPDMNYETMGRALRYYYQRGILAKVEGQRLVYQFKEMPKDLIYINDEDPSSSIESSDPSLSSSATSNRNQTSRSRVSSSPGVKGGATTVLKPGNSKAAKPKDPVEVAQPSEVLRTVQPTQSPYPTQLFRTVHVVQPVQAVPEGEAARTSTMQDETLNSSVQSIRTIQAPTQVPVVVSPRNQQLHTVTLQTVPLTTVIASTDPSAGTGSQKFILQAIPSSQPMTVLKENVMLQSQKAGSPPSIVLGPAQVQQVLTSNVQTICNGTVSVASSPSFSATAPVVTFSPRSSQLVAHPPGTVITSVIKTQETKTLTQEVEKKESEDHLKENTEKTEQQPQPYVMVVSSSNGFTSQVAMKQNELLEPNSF
# Chain of SPIB (Q01892 whole entry): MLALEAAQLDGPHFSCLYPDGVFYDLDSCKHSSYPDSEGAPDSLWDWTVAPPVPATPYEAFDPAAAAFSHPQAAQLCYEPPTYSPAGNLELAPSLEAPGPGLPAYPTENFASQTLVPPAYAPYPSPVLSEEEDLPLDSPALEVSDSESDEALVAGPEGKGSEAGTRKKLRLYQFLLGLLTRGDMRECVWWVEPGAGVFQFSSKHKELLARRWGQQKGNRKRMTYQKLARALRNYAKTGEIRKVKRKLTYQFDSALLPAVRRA
sequence,measurement,setting,value
ATCCCC,binding signal,FLI1,"1.47 fold enrichment (6-mer frequency, TF over GST control)"
same,binding signal,ELK1,"1.46 fold enrichment (6-mer frequency, TF over GST control)"
same,binding signal,GABPA,"1.35 fold enrichment (6-mer frequency, TF over GST control)"
same,binding signal,ERG,"1.52 fold enrichment (6-mer frequency, TF over GST control)"
same,binding signal,ELF1,"1.5 fold enrichment (6-mer frequency, TF over GST control)"
same,binding signal,EHF,"1.46 fold enrichment (6-mer frequency, TF over GST control)"
same,binding signal,SPI1,"1.39 fold enrichment (6-mer frequency, TF over GST control)"
same,binding signal,SPIB,"1.39 fold enrichment (6-mer frequency, TF over GST control)"
same,binding signal,ELK3,"1.2 fold enrichment (6-mer frequency, TF over GST control)"
